# Assay outcomes as filed in PubChem.
# Pf Dd2 inh: P. falciparum Dd2 growth inhibitors, primary screen, SYBR Green fluorescence, single dose replicates; 72 h; stronger effect = lower value; activity change, % at 10 µM; actives 2.3% (n = 94,000); in the data active = activity change below about -80%
# C diff HTS: C. difficile growth inhibitors, primary screen, HTS; Clostridium difficile clinical isolate growth, OD600, 24 h; stronger effect = lower value; growth activity, negative = inhibition, % at 16 µg/mL (by protocol); actives 0.25% (n = 86,000); AID 1259249, 2017;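 active = mean growth activity at or below -80% and every replicate also at or below -80%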;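 note: 0% = DMSO wells and -100% = levofloxacin 16 µg/mL wells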
# T cruzi growth: T. cruzi intracellular proliferation inhibitors, primary screen, cell-based, beta-gal Tulahuen parasites, NIH3T3 host, luminescence; T. cruzi beta-gal in NIH3T3, GalScreen luminescence, 90 h; inhibition, % at 8.34 µM; actives 5.9% (n = 77,000);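 active = mean inhibition above about 93%, with at least 55% of replicates each passing it, limit read from the data, passing the limit was not always enough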
# Starred values were filed as active, the others as inactive; . = not tested or not shown. Rows were chosen to be rich in hits. Some 6.7% of all compounds tested hit in one or more screens of this group.
SMILES,Pf Dd2 inh,C diff HTS,T cruzi growth
C[C@@H]1CN([C@H](C)CO)S(=O)(=O)c2ccc(-c3ccccc3F)cc2O[C@@H]1CN(C)Cc1cccnc1,-5.4,-4.2,74.7
CCS(=O)(=O)N[C@H]1C=C[C@H](CC(=O)Nc2ccccc2)O[C@H]1CO,37.6,-3.4,.
Cc1ccc(S(=O)(=O)N(C)C[C@@H]2OCCCC[C@H](C)Oc3ccc(NC(=O)C4CCCCC4)cc3C(=O)N([C@@H](C)CO)C[C@H]2C)cc1,-84.6*,0.2,74.5
COCC#Cc1ccc([C@@H]2[C@H]3CN(Cc4cccnc4)CCCCN3[C@H]2CO)cc1,-4.4,0.7,89.9
C(=C\c1ccc(C2[C@@H]3CN(Cc4ccccn4)C[C@H]2N3)cc1)/c1ccccc1 (stereo partly drawn),-75.8,-12.2,.
CN(C)CC(=O)N[C@@H]1CC[C@H](CCn2cc(C3CC3)nn2)O[C@@H]1CO,-3.5,0.7,.
CO[C@@H]1CN(C)C(=O)c2ccc(NC(=O)C3CC3)cc2OC[C@@H](C)N(Cc2ccccc2)C[C@H]1C,-80.4*,.,31.3
OC[C@H]1CC[C@@H]2O[C@H](CCc3ccc(-c4ccc(F)cc4)cc3)[C@H](n3cc(C4CC4)nn3)C[C@@H]2O1,-81.6*,3.4,.
C[C@@H]1CN([C@H](C)CO)S(=O)(=O)c2ccc(-c3ccccc3F)cc2O[C@H]1CN(C)C,-6.5,1.5,48.7
C[C@@H]1CN([C@H](C)CO)C(=O)c2cc(NC(=O)Nc3ccccc3)ccc2O[C@@H](C)CCCCO[C@@H]1CN(C)Cc1ccc(Cl)c(Cl)c1,-85.1*,10.0,70.0
CC(C)(O)C#Cc1cccc(-c2nc(C(=O)N[C@@H]3CCN(Cc4ccccc4)C3)cc3c2[C@@H](CCO)N(S(=O)C(C)(C)C)C3)c1 (stereo partly drawn),-72.4,2.8,.
C[C@@H]1CCCCO[C@H](CN(C)C(=O)Nc2ccc(F)cc2)[C@H](C)CN([C@@H](C)CO)C(=O)c2cc(NC(=O)CCC(F)(F)F)ccc2O1,-54.5,.,82.3
CCC(=O)N1[C@@H](CO)[C@@H](c2ccccc2)C12CN(C(=O)c1ccc3c(c1)OCO3)C2,27.1,0.9,.
C[C@@H]1CN([C@H](C)CO)C(=O)c2cc(NC(=O)Nc3ccccc3)ccc2O[C@@H](C)CCCCO[C@@H]1CN(C)Cc1ccccc1,-82.1*,.,.
C[C@@H]1CCCCO[C@@H](CN(C)Cc2ccccc2)[C@H](C)CN([C@H](C)CO)C(=O)c2cc(NC(=O)Cc3ccccc3)ccc2O1,-65.9,-0.5,.
CCCNC(=O)N1[C@H](C#N)[C@H](c2ccc(-c3ccccc3F)cc2)[C@@H]1CO,-86.8*,17.9,91.3
C[C@@H]1CN([C@H](C)CO)C(=O)c2cccc(NC(=O)Nc3ccc(C(F)(F)F)cc3)c2O[C@@H]1CN(C)Cc1ccc(Cl)c(Cl)c1,-32.9,.,90.0
CCC(=O)N1CC2(C1)[C@@H](c1ccccc1)[C@@H](CO)N2Cc1cc(F)ccc1F,-15.8,9.3,.
COc1ccc(S(=O)(=O)N(C)C[C@H]2Oc3c(NS(=O)(=O)c4cccs4)cccc3C(=O)N([C@@H](C)CO)C[C@@H]2C)cc1,-18.0,0.5,.
Cc1noc(C)c1S(=O)(=O)N(C)C[C@H]1OCCCC[C@@H](C)Oc2ccc(NC(=O)C3CCCCC3)cc2C(=O)N([C@@H](C)CO)C[C@@H]1C,-81.9*,9.0,58.6
CCCNC(=O)N(C)C[C@H]1Oc2ncc(C#CC3CCCCC3)cc2C(=O)N([C@@H](C)CO)C[C@H]1C,-28.6,-2.5,24.9
C[C@H]1CN([C@@H](C)CO)C(=O)c2cc(NS(=O)(=O)c3ccc(F)cc3)ccc2O[C@H]1CN(C)C(=O)NC1CCCCC1,-7.6,2.3,3.4
C[C@@H]1CN([C@@H](C)CO)S(=O)(=O)c2ccc(C3=CCCCC3)cc2O[C@@H]1CN(C)C(=O)C1CCC1,-0.1,5.6,47.6
CN(C)C(=O)[C@@H]1[C@@H](CO)[C@@H]2Cn3c(ccc(-c4ccncc4)c3=O)[C@@H]2N1Cc1ccccc1F,10.1,3.6,-9.1
N#Cc1ccc(-c2ccc([C@@H]3[C@@H](CO)N4CCCCN(C(=O)Nc5ccc(F)cc5)C[C@H]34)cc2)cc1,-18.8,17.1,23.2
COc1ccccc1C(=O)Nc1ccc2c(c1)C(=O)N(C)[C@@H]1CC[C@@H](CC(=O)NCCc3ccncc3)O[C@@H]1CO2,.,2.7,-23.8
C[C@@H]1CN([C@H](C)CO)C(=O)c2cc(NC(=O)Nc3ccc4c(c3)OCO4)ccc2O[C@H]1CN(C)Cc1ccc2c(c1)OCO2,-21.5,-3.0,-15.9
